Screens deposited in PubChem BioAssay by National Center for Advancing Translational Sciences (NCATS).
Tb PYK inh: T. brucei pyruvate kinase inhibition. Q57TT1. TbPYK enzyme, Kinase-Glo Plus ATP luminescence, 45 min. Potency, µM (doses to about 76.8 µM), for the others: at the top dose activity, negative = inhibition, most hits filed as inhibitors. hit rate 0.12% among 410,000; note: potency is the fitted concentration of half-maximal effect; % is set by controls: 0 for no effect and ±100 for the full control effect; nearly all actives have a fitted effect of over 50% in size
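Quantitative HTS: titrated library compounds versus trypanosomal pyruvate kinase in TEA buffer (pH 7.2) containing KCl, MgCl2, BSA and Tween-20. Reactions were initiated with ADP, 130 uM final. Kinase-Glo Plus luminescence was read after 45 min at RT.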
LmPK inhibitor: inhibitors of Leishmania mexicana pyruvate kinase. Q27686. purified LmPK, Kinase-Glo ATP luminescence, 1 h. Potency, µM (series often up to 57.5 µM), inactives show at the top dose activity change, negative = inhibition, actives largely listed as inhibitors. AID 1721. hit rate 0.37% among 290,000; note: potency is the fitted concentration of half-maximal effect; % is set by controls: 0 for no effect and ±100 for the full control effect
Target sequence (Q27686 whole entry, looked up): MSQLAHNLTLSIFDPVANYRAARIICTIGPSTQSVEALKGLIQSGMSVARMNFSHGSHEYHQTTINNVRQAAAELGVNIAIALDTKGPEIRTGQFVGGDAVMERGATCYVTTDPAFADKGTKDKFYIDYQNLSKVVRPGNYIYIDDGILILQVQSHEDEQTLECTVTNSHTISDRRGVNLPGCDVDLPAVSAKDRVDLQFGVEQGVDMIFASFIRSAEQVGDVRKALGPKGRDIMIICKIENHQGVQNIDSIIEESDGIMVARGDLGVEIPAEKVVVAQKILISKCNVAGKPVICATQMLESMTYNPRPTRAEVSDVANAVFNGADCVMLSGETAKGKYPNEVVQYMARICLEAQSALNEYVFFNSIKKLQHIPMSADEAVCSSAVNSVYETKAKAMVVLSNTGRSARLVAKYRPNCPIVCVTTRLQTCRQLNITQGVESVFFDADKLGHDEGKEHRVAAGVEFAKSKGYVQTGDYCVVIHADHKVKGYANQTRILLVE
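qHTS format; LmPK 0.1 nM; substrates PEP 0.5 mM and ADP 0.1 mM. One-hour room-temperature incubation, then coupled luciferase luminescence; 0.5 nM enzyme wells mark activation.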
RE007 growth inh: less growth of the S. pombe RE007 Vpr strain; S. pombe RE007 Vpr strain, BacTiter-Glo ATP luminescence, 24 h; Potency, µM (top dose mostly 92.2 µM), for inactives: at the highest dose activity change, negative = less growth, most hits filed as inhibitors; hit rate 0.21% among 360,000; active = well fitted falling curve with a large enough effect; inconclusive = small, poorly fitted or top-dose-only effect; inactive = no such curve, though single readings can be large or run the other way; note: potency is the fitted concentration of half-maximal effect; % is set by controls: 0 for no effect and ±100 for the full control effect; nearly all actives have a fitted effect of over 50% in size
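Fission yeast RE007 carrying one integrated HIV-1 vpr copy, seeded at OD 0.01 in PMG+AL medium with 23 nL pinned compound. Grown 24 h at 30 degrees; viability read by BacTiter-Glo luminescence after 5 min.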
FBPA Giardia inh: Giardia lamblia aldolase inhibition; A8B2U2; purified Giardia FBPA; Potency, µM (highest dose often 59.6 µM), inactives show top-dose activity, negative = inhibition, actives largely listed as inhibitors; hit rate 0.71% among 290,000; AID 2451; note: potency is the fitted concentration of half-maximal effect; % is set by controls: 0 for no effect and ±100 for the full control effect; nearly all actives have a fitted effect of over 55% in size
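Giardia FBPA (40 nM reagent) was preincubated 10 min at RT with compound (up to 57.5 uM final), then substrate plus GAPDH/TPI/NAD/arsenate coupling system with diaphorase/resazurin was added; resorufin fluorescence (525/598 nm) was read after 20 min.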
Shiga toxin inh: inhibitors of Shiga toxin in Vero cells | inhibition, % at 38.7 µM | hit rate 9.2% among 290,000 | Vero cells, Shiga toxin protein synthesis inhibition reporter; in the data active = inhibition mostly above about 28%, no sharp cut-off; inactive = mostly below about 43%; note: 0% is about no effect
CHX counter: counter-screen for Shiga toxin inhibitors: cycloheximide protein synthesis inhibition; cell reporter, cycloheximide protein synthesis inhibition counterscreen; max response, %; hit rate 12% among 300,000; AID 2314; in the data active = max response mostly above about 13%, no sharp cut-off; inactive = mostly below about 14%; note: read at 38.3 µM for the half of the compounds with a filed dose; 0% is about no effect
* = called active by the depositor; ? = inconclusive; . = no result given; + = active, no number; ! = not active in a repeat; [ ] = dose if it differs, or a comment. Shown is part of a subset that was picked to be rich in hits. Unless noted, calls come from the whole dose curve; as a rule, active = well fitted curve in the direction sought with a large enough effect; inconclusive = small, poorly fitted or top-dose-only effect, or another doubt; inactive = no such curve, though single readings can be large; an effect the other way counts as inactive or inconclusive.

SMILES	Tb PYK inh	LmPK inhibitor	RE007 growth inh	FBPA Giardia inh	Shiga toxin inh	CHX counter
COc1ccccc1NC(=O)CSc1nnnn1-c1ccc(F)cc1	-1.8%	1.5%	14.6%	11.2%	-1.3	-1.0
COc1ccc(NS(=O)(=O)c2cccc(C(=O)N/N=C/c3c(F)c(F)c(F)c(F)c3F)c2)cc1	-23.5%	.	-12.7%	.	.	.
COc1cc(C=Cc2nnc3c4ccccc4cnn23)cc(OC)c1OC	1.8%	.	8.5%	.	.	.
NCCS	-1.3%	0.8%	0.0%	15.8µM*!	-14.4	-2.2
C1=Cc2ccccc2Nc2ccccc21	-3.1%	-4.5%	-28.5%	-3.9%	20.0	-2.7
CCS(=O)(=O)NCc1cn2c(C)csc2n1	-4.1%	-5.0%	17.3%	-0.1%	20.7	1.6
CCc1ccc(NC(=O)c2noc3c2CCCCC3)cc1	-6.5%	-1.0%	17.8%	2.6%	85.5*	22.8*
CCc1ccc(N2CC(C(=O)N3CCN(S(=O)(=O)c4cccc(F)c4)CC3)CC2=O)cc1 (configuration not stated)	1.9%	.	12.8%	.	.	.
COc1ccc(OC)c(NC(=O)c2noc3c2CCCC3)c1	-0.1%	.	.	.	.	.
Cc1nnc(NC(=O)c2nc(S(=O)(=O)Cc3ccccc3)ncc2Cl)s1	-9.2%	-0.2%	-3.7%	.	86.0*	63.4*
COC(=O)C1CCN(C(=O)COC(=O)c2ccc(OC)c(S(=O)(=O)N3CCCc4ccccc43)c2)CC1	4.6%	-8.8%	1.9%	-1.2%	55.3*	32.4*
O=C(Nc1oc2ccccc2c(=O)c1-c1ccc(Cl)cc1)c1ccco1	1.1%	-1.5%	4.2%	-13.7%	12.8	21.7*
COC(=O)c1cccc(N2CCCC2=O)c1	-1.4%	0.2%	0.4%	4.8%	18.3	4.7
Cc1cccc(C)c1NC(=O)c1nc(S(=O)(=O)Cc2ccccc2)ncc1Cl	0.6%	1.7%	-6.9%	.	40.3*	15.9*
CC(Cc1ccccn1)NC(=O)c1ccc(OC2CCN(CCc3ccccc3)CC2)cc1 (configuration not stated)	-3.7%	-3.4%	0.0%	6.7%	47.2*	29.3*
COc1ccc(-c2cc(=O)c3cc(C)ccc3[nH]2)cc1	-3.1%	-8.2%	-18.1%	-3.7%[89.2 µM]	53.1*	35.4*
CN1/C(=C\C=Nc2ccc3ccccc3c2)C(C)(C)c2ccccc21	.	3.8%	.	-5.3%	53.1	46.8*
O=C(c1sc2cc(F)ccc2c1Cl)N1CCN(c2cccc(Cl)c2)CC1	-1.3%	7.2%	-11.5%	0.0%	17.5	-1.3
CN1C(=O)/C(=C/c2ccc(N3CCCCCC3)o2)C(=O)NC1=S	-26.9%	-19.9%	-16.3%	-6.9%	64.3*	40.2*
O=[N+]([O-])c1ccccc1S(=O)(=O)N1CCCc2ccccc21	-16.0%	-0.8%	-1.7%	-8.6%	.	30.4*
CSCCCNC(=O)c1ccc(OC2CCN(CCc3ccccc3)CC2)cc1	5.4%	7.0%	7.6%	2.0%	93.5*	30.8*
Cc1ccc(-c2noc(/C=C/c3ccccc3)n2)cc1	-2.9%	0.8%	-5.4%	-0.4%	37.4	19.3*
O=S(=O)(c1cccs1)N1CCN(c2ccc(O)cc2)CC1	-15.1%	5.6%	7.0%	-10.3%	0.8	15.3*
O=C(/C=C/c1cccs1)N1CCCCC1	-7.2%	?	5.9%	2.6%	61.0*	39.3*
Clc1ccccc1OCc1nc(-c2ccccn2)no1	-3.2%	?	.	-6.2%	69.8*	32.8*
SMILES	Tb PYK inh	LmPK inhibitor	RE007 growth inh	FBPA Giardia inh	Shiga toxin inh	CHX counter
O=C(CSc1ncccn1)NN=C1CCCCCC1	-5.6%	-1.2%	18.4%	7.0%	17.7	-1.4
COc1ccc(C(=O)N/N=C/c2sc3ccccc3c2O)cc1	1.9%	-4.1%	?	-15.0%	115.9*	39.8*
O=C(N/N=C/c1ccsc1)c1cc(-c2ccncc2)nc2ccccc12	-7.1%	6.3%	.	0.9%	-16.1	-2.4
COc1ccc2cc(C(=O)N/N=C/c3sc4ccccc4c3O)ccc2c1	-15.3%	-0.1%	-1.0%	?	111.4*	51.5*
COCCNC(=O)c1cccc(OC2CCN(Cc3cccc(C(C)=O)c3)CC2)c1	2.2%	-3.1%	0.3%	3.4%	3.9	1.3
O=c1c2ccccc2sn1-c1ccc(Cl)cc1	31.6µM*	.	8.91µM*	.	.	.
COc1ccc2[nH]c3c(c2c1)CCC/C3=N\N	-8.5%	2.0%	11.0%	-15.4%	7.9	9.7*
CN(C)c1ccc(-c2nnc(-c3cccs3)o2)cc1	-6.3%	4.4%	-4.9%	-0.2%	34.1	10.8
O=C(N/N=C/c1ccc(Br)cc1)c1ccc(NC(=O)c2ccccc2)cc1	1.5%	.	-8.6%	.	.	.
O=C(C1=C(O)C(=O)N(CCN2CCOCC2)C1c1ccccn1)c1cccs1 (configuration not stated)	-10.2%	-5.0%	-23.9%	?	35.9*	27.6*
Clc1ccc(OCc2nc(-c3ccccn3)no2)c(Br)c1	-3.1%	-15.2%	-7.8%	-2.5%	66.1*	41.8*
C[C@H]1COC2=C1C(=O)C(=O)c1c2ccc2c1CCCC2(C)C	-3.6%	-0.2%	-28.9%	?	58.9*	25.7*
CCc1ccc(NC2=NCCCS2)cc1	-20.1%	0.9%	-29.9%	-1.6%	35.0*	14.9*
O=S(=O)(c1ccccc1F)N1CCCc2ccccc21	-9.6%	1.5%	-15.8%	-2.8%	-7.7	-4.5
CCc1ccc(NC(=O)C(=O)NCCOc2ccccc2Cl)cc1	-2.0%	-6.3%	25.3%	2.7%	21.8	-5.3
Cn1cccc1C1NC(=O)c2c(sc3c2CCC(C(C)(C)C)C3)N1 (configuration not stated)	-16.8%	1.2%	-17.8%	-25.0%	28.6*	10.8*
CN1\C(=C/C=C/C=C/C=[N+](C)C)C(C)(C)c2ccccc21	?	10µM*	?	-16.5%	-7.5	8.2
CCn1c(CN2CCOCC2)nc2cc(NC(=O)c3ccccc3[N+](=O)[O-])ccc21	1.2%	.	.	.	.	.
COc1cccc(C2C(C(=O)c3cccs3)=C(O)C(=O)N2CCN(C)C)c1OC (configuration not stated)	0.3%	-1.8%	-4.7%	-5.1%	1.2	3.8
COc1ccccc1C(=O)NCC(=O)NNc1ncnc(N)c1[N+](=O)[O-]	.	-2.2%	.	?	33.8	23.2
Cc1ccc(C)c(C(O)c2ncc(-c3ccc(Cl)cc3)[nH]2)c1 (configuration not stated)	3.1%	.	-6.7%	.	.	.
CCC1=C(c2ccc(C)cc2)S(=O)(=O)N=C1N1CCC(C(=O)Nc2ccccc2F)CC1	-3.3%	.	.	.	.	.
CC(=O)Nc1ccc(C#Cc2ccc(NC(C)=O)cc2)cc1	6.0%	1.8%	0.2%	2.0%	67.8*	33.6*
O=C(NC1CCCCC1)C(c1ccco1)N(Cc1cccs1)C(=O)Cn1nnc2ccccc21 (configuration not stated)	5.8%	0.0%	-6.0%	11.1%	-11.2	-1.5
Cc1ccc(C2=NOC(c3nnc(-c4ccccc4)o3)C2)cc1 (configuration not stated)	2.3%	.	14.8%	.	.	.
Oc1ccc(C[C@H]2CNC(=S)N2C[C@H]2CCCN2C[C@H](Cc2ccccc2)N2C[C@H](Cc3ccc(O)cc3)N(CCc3ccccc3)C2=S)cc1	-6.4%	.	-1.3%	.	.	.
COc1ccc2[nH]c3ccccc3c2c1	-5.3%	-0.1%	-33.3%	-6.9%	58.3	32.4*
CN1C(=O)/C(=C\c2ccc(N3CCCCC3)o2)C(=O)NC1=S	-7.1%	-18.4%	-13.8%	-3.9%	38.5*	27.4*
Cc1ccccc1N1CCN(S(=O)(=O)CC23CCC(CC2NC(=O)C(N)CCS(C)(=O)=O)C3(C)C)CC1 (configuration not stated)	.	.	.	-3.0%	-10.8	-2.4
